“And” between values parts separate entries of the source, which are not always exact repeats. Equal entries are not always repeated. Among all 5,500 compounds or so, about 2,000 (36%) were called active. Not shown: some 18% with an inconclusive outcome. No stated cut-off is given here; in the data, active means normalized growth mostly below about 0.91 (no sharp cut-off); inconclusive means no clear call, values can overlap the other calls; inactive means mostly above about 0.92. This is one part of the list.
Assay: chemical genetic growth profiling, strain panel (AID 1159580);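 further: tested at 20 µM; growth read once vehicle control cultures reached saturation at 30 °C; 1 = growth at the plate median or of vehicle wells; lower values mean less growth of the strain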
Settings: growth OD

Measured: normalized growth

O=C(O)CCCCCCCC(=O)O
inactive: S. cerevisiae deletion strains, locus YKL009W, strain mrt4, active compounds read low 0.937 | S. cerevisiae deletion strains, locus YKL068W, active compounds read low 1.01 | S. cerevisiae deletion strains, locus YKL085W, strain MDH1 (second series), active compounds read low 1 | S. cerevisiae deletion strains, locus YKL085W, strain MDH1, active compounds read low 1 | S. cerevisiae deletion strains, locus YKL160W, strain elf1, active compounds read low 1.04 | S. cerevisiae deletion strains, locus YKL190W, strain CNB1, active compounds read low 0.992 | S. cerevisiae deletion strains, locus YKR001C, strain vps1, active compounds read low 0.981 | S. cerevisiae deletion strains, locus YKR026C, strain gcn3, active compounds read low 1.01 | S. cerevisiae deletion strains, locus YKR091W, strain srl3, active compounds read low 0.996 | S. cerevisiae deletion strains, locus YLL001W, strain dnm1, active compounds read low 1.02 | S. cerevisiae deletion strains, locus YLL026W, active compounds read low 0.995 | S. cerevisiae deletion strains, locus YLL041C, strain sdh2, active compounds read low 0.993 | S. cerevisiae deletion strains, locus YLR027C, strain aat2, active compounds read low 1.01 | S. cerevisiae deletion strains, locus YLR039C, strain RIC1, active compounds read low 0.999 | S. cerevisiae deletion strains, locus YLR058C, strain SHM2, active compounds read low 0.978 | S. cerevisiae deletion strains, locus YLR102C, strain apc9, active compounds read low 0.99 | S. cerevisiae deletion strains, locus YLR113W, strain HOG1, active compounds read low 0.966 | S. cerevisiae deletion strains, locus YLR221C, strain rsa3, active compounds read low 1.01 | S. cerevisiae deletion strains, locus YLR258W, strain gsy2, active compounds read low 1.02 | S. cerevisiae deletion strains, locus YLR262C, strain YPT6 (second series), active compounds read low 0.981 | S. cerevisiae deletion strains, locus YLR262C, strain YPT6, active compounds read low 0.949 | S. cerevisiae deletion strains, locus YLR268W, strain sec22, active compounds read low 1.01 | S. cerevisiae deletion strains, locus YLR320W, strain mms22, active compounds read low 1 | S. cerevisiae deletion strains, locus YLR330W, strain CHS5, active compounds read low 0.995 | S. cerevisiae deletion strains, locus YLR342W, strain FKS1 (second series), active compounds read low 1.03 | S. cerevisiae deletion strains, locus YLR342W, strain FKS1, active compounds read low 1.01 | S. cerevisiae deletion strains, locus YLR357W, strain rsc2, active compounds read low 1.05 | S. cerevisiae deletion strains, locus YLR370C, strain arc18, active compounds read low 1.01 | S. cerevisiae deletion strains, locus YLR371W, strain rom2, active compounds read low 0.991 | S. cerevisiae deletion strains, locus YLR384C, strain iki3, active compounds read low 0.994 | S. cerevisiae deletion strains, locus YLR418C, strain cdc73, active compounds read low 1.02 | S. cerevisiae deletion strains, locus YML016C, strain PPZ1, active compounds read low 0.991 | S. cerevisiae deletion strains, locus YML032C, strain rad52, active compounds read low 0.972 | S. cerevisiae deletion strains, locus YML120C, strain ndi1, active compounds read low 1 | S. cerevisiae deletion strains, locus YML124C, strain tub3, active compounds read low 0.991 | S. cerevisiae deletion strains, locus YMR058W, strain fet3, active compounds read low 1.01 | S. cerevisiae deletion strains, locus YMR078C, strain ctf18, active compounds read low 0.983 | S. cerevisiae deletion strains, locus YMR125W, strain sto1, active compounds read low 1.03 | S. cerevisiae deletion strains, locus YMR129W, active compounds read low 1.01 | S. cerevisiae deletion strains, locus YMR205C, strain PFK2, active compounds read low 1.02 | S. cerevisiae deletion strains, locus YMR223W, strain ubp8, active compounds read low 1 | S. cerevisiae deletion strains, locus YMR231W, strain pep5, active compounds read low 1.01 | S. cerevisiae deletion strains, locus YMR263W, strain SAP30, active compounds read low 0.984 and 1.01 | S. cerevisiae deletion strains, locus YMR307W, strain GAS1, active compounds read low 1.12 | S. cerevisiae deletion strains, locus YNL067W, strain RPL9B, active compounds read low 0.996 | S. cerevisiae deletion strains, locus YNL071W, strain lat1, active compounds read low 1 | S. cerevisiae deletion strains, locus YNL128W, strain TEP1, active compounds read low 0.976 | S. cerevisiae deletion strains, locus YNL153C, strain GIM3, active compounds read low 0.986 and 1.02 | S. cerevisiae deletion strains, locus YNL175C, strain NOP13, active compounds read low 1.01 | S. cerevisiae deletion strains, locus YNL183C, strain NPR1, active compounds read low 0.945 | S. cerevisiae deletion strains, locus YNL197C, strain WHI3, active compounds read low 1.01 | S. cerevisiae deletion strains, locus YNL209W, strain ssb2, active compounds read low 1 | S. cerevisiae deletion strains, locus YNL224C, strain SQS1, active compounds read low 1 | S. cerevisiae deletion strains, locus YNL233W, strain BNI4, active compounds read low 0.994 | S. cerevisiae deletion strains, locus YNL248C, strain rpa49, active compounds read low 1.04 | S. cerevisiae deletion strains, locus YNL250W, strain rad50, active compounds read low 0.988 | S. cerevisiae deletion strains, locus YNL271C, strain bni1, active compounds read low 0.992 | S. cerevisiae deletion strains, locus YNL298W, strain CLA4, active compounds read low 0.926 | S. cerevisiae deletion strains, locus YNL307C, strain MCK1, active compounds read low 0.992 | S. cerevisiae deletion strains, locus YNL322C, strain KRE1 (second series), active compounds read low 1.04 | S. cerevisiae deletion strains, locus YNL322C, strain KRE1, active compounds read low 0.992 | S. cerevisiae deletion strains, locus YNR049C, strain mso1, active compounds read low 1.01 | S. cerevisiae deletion strains, locus YNR052C, strain pop2, active compounds read low 0.974 | S. cerevisiae deletion strains, locus YOL006C, strain TOP1, active compounds read low 1.02 | S. cerevisiae deletion strains, locus YOL012C, strain htz1 0.954 | S. cerevisiae deletion strains, locus YOL147C, strain pex11, active compounds read low 1 | S. cerevisiae deletion strains, locus YOR001W, strain rrp6, active compounds read low 1 | S. cerevisiae deletion strains, locus YOR061W, strain CKA2, active compounds read low 0.973 | S. cerevisiae deletion strains, locus YOR069W, strain VPS5, active compounds read low 0.998 | S. cerevisiae deletion strains, locus YOR070C, strain gyp1, active compounds read low 1.02 | S. cerevisiae deletion strains, locus YOR080W, strain dia2, active compounds read low 1.01 | S. cerevisiae deletion strains, locus YOR083W, strain WHI5 (second series), active compounds read low 1.02 | S. cerevisiae deletion strains, locus YOR083W, strain WHI5, active compounds read low 1 | S. cerevisiae deletion strains, locus YOR106W, strain vam3, active compounds read low 1.03 | S. cerevisiae deletion strains, locus YOR136W, strain idh2, active compounds read low 0.962 | S. cerevisiae deletion strains, locus YOR144C, strain elg1, active compounds read low 0.993 | S. cerevisiae deletion strains, locus YOR184W, strain ser1, active compounds read low 0.988 | S. cerevisiae deletion strains, locus YOR231W, strain MKK1, active compounds read low 0.973 | S. cerevisiae deletion strains, locus YOR265W, strain rbl2, active compounds read low 1.01 | S. cerevisiae deletion strains, locus YOR270C, strain vph1, active compounds read low 1.1 | S. cerevisiae deletion strains, locus YOR290C, strain snf2, active compounds read low 1.04 | S. cerevisiae deletion strains, locus YOR316C, strain cot1, active compounds read low 0.985 | S. cerevisiae deletion strains, locus YPL051W, strain arl3, active compounds read low 1.02 | S. cerevisiae deletion strains, locus YPL055C, strain LGE1, active compounds read low 0.957 | S. cerevisiae deletion strains, locus YPL078C, strain atp4, active compounds read low 1.03 | S. cerevisiae deletion strains, locus YPL106C, strain sse1, active compounds read low 0.996 | S. cerevisiae deletion strains, locus YPL240C, strain hsp82, active compounds read low 1.01 | S. cerevisiae deletion strains, locus YPL241C, strain CIN2, active compounds read low 0.997 and 1.01 | S. cerevisiae deletion strains, locus YPL256C, strain CLN2, active compounds read low 0.988 | S. cerevisiae deletion strains, locus YPR119W, strain clb2, active compounds read low 0.987 | S. cerevisiae deletion strains, locus YPR141C, strain kar3, active compounds read low 1 | S. cerevisiae deletion strains, locus YPR163C, strain tif3, active compounds read low 0.987 | S. cerevisiae deletion strains, locus YPR167C, strain met16, active compounds read low 0.99 | S. cerevisiae deletion strains, strain wtn01, active compounds read low 0.983 | S. cerevisiae strains, strain wild type, active compounds read low 0.999
